HIF act: HIF pathway transcriptional activators, primary screen, cell-based, U2OS HRE-luciferase, luminescence | U2OS HRE-luciferase reporter; normalized: DMSO 0%, desferrioxamine 100% | activation, % at 7.5 µM (by protocol) | 300,000 compounds, 0.32% hits;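 active = mean activation of at least 10% of the iron chelator positive control signal, with at least half of replicates also reaching 10%; inconclusive = mean and replicate majority disagree about reaching 10%; inactive = mean and most replicates under 10%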
PfM18AAP inh: PfM18AAP inhibitors, malaria aminopeptidase, primary screen, biochemical, QFRET, recombinant enzyme. H-Glu-NHMec fluorogenic cleavage. 290,000 compounds, 1.2% hits. M18 aspartyl aminopeptidase (Plasmodium falciparum 3D7). inhibition, % at 7.35 µM. AID 1822, 2009;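 active = inhibition above the campaign mean inhibition over all tested compounds plus 3 SD, cut at about 28% in these data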;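 note: 0% = plate median of test compound wells and 100% = 2 mM ZnCl2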
ALR H2O2 inh: inhibitors of human ALR sulfhydryl oxidase, primary screen, biochemical, H2O2 detection, HRP-luminol luminescence, single point. purified ALR, DTT oxidation. inhibition, % (no concentration beside the values). 290,000 compounds, 3.8% hits;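 active = mean replicate inhibition above about 79%, with every replicate also reaching it, limit read from the data; inconclusive = only one of the two criteria met; inactive = mean below limit and not every replicate reaching it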
Target sequence (P55789 whole entry, looked up): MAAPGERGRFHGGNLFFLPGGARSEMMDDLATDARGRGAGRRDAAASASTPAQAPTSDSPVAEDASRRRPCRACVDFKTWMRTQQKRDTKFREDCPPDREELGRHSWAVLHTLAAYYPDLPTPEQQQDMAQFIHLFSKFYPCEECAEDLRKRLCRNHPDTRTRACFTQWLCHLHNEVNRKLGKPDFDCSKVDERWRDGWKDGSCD
SUMO Mot1 rescue: yeast Mot1-301 growth rescue at high temperature, primary screen, SUMOylation pathway inhibitor project, S. cerevisiae, ATP luminescence, 38.5C; 320,000 compounds, 1% hits; growth rescue, % at 18.8 µM; S. cerevisiae Mot1-301 growth rescue; percent above DMSO median, 100 means doubled;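 active = every valid replicate shows activation above 250% relative to neutral control wells; inactive = the rest, any valid replicate at or below 250%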;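 note: OY570 slx delta 5 strain wells were the positive control but not used for scaling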
* hit, by the source's call. Compounds with a hit are over-represented: about 5.3% of the library has one in this group of screens.

`Oc1ccccc1-c1nc2cnccn2c1Nc1ccc2c(c1)OCCO2` gave HIF act 0, PfM18AAP inh -1, ALR H2O2 inh 69 and SUMO Mot1 rescue -6.
Clc1ccc(CSCCc2ccncc2)cc1 was read as HIF act 0, PfM18AAP inh 18, ALR H2O2 inh -11 and SUMO Mot1 rescue -9.
For Cc1ccc(OCC(=O)Nc2cccc(O)c2)cc1C the results were HIF act 3, PfM18AAP inh 0, ALR H2O2 inh 98* and SUMO Mot1 rescue -12.
Screening COc1cc(C(=O)/C=C/c2cccnc2)ccc1O returned HIF act -33, PfM18AAP inh 18, ALR H2O2 inh 100* and SUMO Mot1 rescue 56.
Screening C/C(=N\Nc1ccc(C)c(Cl)c1)c1cccnc1 returned HIF act 1, PfM18AAP inh 18, ALR H2O2 inh 99* and SUMO Mot1 rescue 19.
For O=C(O)CSc1c2ccccc2cc2ccccc12 the results were HIF act 0, PfM18AAP inh 13, ALR H2O2 inh 99* and SUMO Mot1 rescue -37.
For Cc1ccc(S(=O)(=O)N(C)S(=O)(=O)c2ccc(C#N)cc2)cc1 the results were HIF act 0, PfM18AAP inh 3, ALR H2O2 inh -6 and SUMO Mot1 rescue 9.
For O=C(NC1CCN(C(=O)NCc2ccccc2)CC1)c1ccccc1 the results were HIF act 1, PfM18AAP inh 3, ALR H2O2 inh 5 and SUMO Mot1 rescue 21.
CC(=O)NNC(=O)c1[nH]c2ccc(Cl)cc2c1-c1ccccc1 was read as HIF act 0, PfM18AAP inh 6, ALR H2O2 inh 44 and SUMO Mot1 rescue 11.
`CCCC(=O)Nc1nc2ccc(S(N)(=O)=O)cc2s1` gave HIF act 1, PfM18AAP inh 1, ALR H2O2 inh 99* and SUMO Mot1 rescue -4.
For COc1cc(/C=C2/C(=O)NN(c3ccc(Cl)cc3)C2=O)cc(Br)c1O the results were HIF act -1, PfM18AAP inh 9, ALR H2O2 inh 98* and SUMO Mot1 rescue 53.
`O=C(c1cn(-c2ccccc2)nc1-c1ccccc1)N1CCOCC1` gave HIF act -1, PfM18AAP inh -4, ALR H2O2 inh 3 and SUMO Mot1 rescue 5.
For O=C(O)C(Cc1ccccc1)n1c(=S)[nH]c2ccccc2c1=O (configuration not stated) the results were HIF act -1, PfM18AAP inh 5, ALR H2O2 inh 27 and SUMO Mot1 rescue -3.
CCOc1cc(/C=C2\NC(=S)N(C)C2=O)ccc1OCc1ccc(C(=O)O)cc1 was read as HIF act -1, PfM18AAP inh 17, ALR H2O2 inh 89* and SUMO Mot1 rescue 26.
For Cc1ccc2c(c1)C(=O)N1[C@H]3c4cc(Cl)ccc4OC[C@@H]3[C@H](c3ccccc3)[C@]1(C)C(=O)N2 the results were ALR H2O2 inh 1 and SUMO Mot1 rescue 134.
Oc1ccc(/C=N/Nc2ccc(C(F)(F)F)cn2)c(O)c1 was read as HIF act 15*, PfM18AAP inh 25, ALR H2O2 inh 22 and SUMO Mot1 rescue 331.
For CCCCNC(=S)Nc1ccc(SC(F)F)cc1 the results were HIF act 1, PfM18AAP inh -5, ALR H2O2 inh 98* and SUMO Mot1 rescue 12.
CCCCn1c(N)c(N(CC)C(=O)c2c(CC)noc2C)c(=O)[nH]c1=O was read as HIF act 2, ALR H2O2 inh -2 and SUMO Mot1 rescue 4.
Screening CCOC(=O)c1nnc(-c2ccccc2)nc1Sc1ccccc1Cl returned HIF act 5, PfM18AAP inh -8, ALR H2O2 inh 97* and SUMO Mot1 rescue 5.
`Cc1csc(NC(=O)c2oc3ccccc3c2C)n1` gave HIF act 2, ALR H2O2 inh 5 and SUMO Mot1 rescue 8.
Screening COc1cc(/C=N/Nc2nc(=O)[nH]nc2C)cc(OC)c1O returned HIF act 0, PfM18AAP inh 18, ALR H2O2 inh 93* and SUMO Mot1 rescue 5.
`CCOC(=O)C1CCCN(S(=O)(=O)c2c(C(=O)N3CCCCC3)c(C)n(C)c2C)C1` (configuration not stated) gave HIF act 0, PfM18AAP inh -6, ALR H2O2 inh 1 and SUMO Mot1 rescue 9.
`N=c1c(C(=O)NCCN2CCOCC2)cc2c(=O)n3ccccc3nc2n1CCc1ccccc1` gave HIF act 0, PfM18AAP inh -5, ALR H2O2 inh -3 and SUMO Mot1 rescue -10.
`Cc1c(O)ccc(-c2[nH]ncc2-c2nc3ccccc3s2)c1O` gave HIF act 0, PfM18AAP inh 11, ALR H2O2 inh 89* and SUMO Mot1 rescue -9.
Screening O=C(COC(=O)COc1ccccc1F)NCc1ccco1 returned ALR H2O2 inh 1 and SUMO Mot1 rescue 2.
Screening COc1cc(/C=N/NC(=O)NC23CC4CC(CC(C4)C2)C3)ccc1O returned HIF act -2, PfM18AAP inh 9, ALR H2O2 inh 95* and SUMO Mot1 rescue -2.
`Cc1cc(C)nc(N2N=C(C(F)(F)F)CC2=O)n1` gave HIF act 0, PfM18AAP inh 0, ALR H2O2 inh -1 and SUMO Mot1 rescue -13.
CCOC(=O)c1cnc(-n2nc(C)cc2C)nc1NNc1nc(-c2ccccc2)cc(-c2ccccc2)n1 was read as HIF act 18*, PfM18AAP inh -3, ALR H2O2 inh -2 and SUMO Mot1 rescue 5.
Screening Cc1ccc(S(=O)(=O)NCC(=O)OCC(=O)c2cccs2)cc1 returned HIF act -1, PfM18AAP inh -12, ALR H2O2 inh 0 and SUMO Mot1 rescue -6.
`O=C(CN1CCN(c2ccc(O)cc2)CC1)NCC(=O)Nc1ccc(F)c(F)c1F` gave ALR H2O2 inh 92* and SUMO Mot1 rescue -17.
For CCN1CCCc2cc(CN(CCN3CCOCC3)C(=S)Nc3ccccc3C)ccc21 the results were HIF act 0, PfM18AAP inh 4, ALR H2O2 inh 99* and SUMO Mot1 rescue -33.
For C=C(C)CNC(=O)c1ccc2nc(Cc3ccc(OC)cc3)oc2c1 the results were HIF act 11*, PfM18AAP inh 1 and SUMO Mot1 rescue -17.
For c1ccc2c(CSc3ncnc4nc[nH]c34)cccc2c1 the results were HIF act 0, PfM18AAP inh -6, ALR H2O2 inh 98* and SUMO Mot1 rescue 295*.
Screening CCOc1ccccc1N1CC(C(=O)Nc2ccccc2N2CCCC2)CC1=O (configuration not stated) returned HIF act -1, ALR H2O2 inh 88* and SUMO Mot1 rescue -2.
Cc1cc(C)cc(OCC(=O)Nc2ccc3c(c2)OCO3)c1 was read as HIF act 0, PfM18AAP inh -4, ALR H2O2 inh -8 and SUMO Mot1 rescue 4.

Screens: PubChem, several laboratories
